PLK1 PBD block: inhibitors of human PLK1 polo-box domain binding; P53350; Plk1 PBD binding of FITC phosphopeptide, fluorescence polarization; Potency, µM, for inactives: max response, negative = inhibition, hits mostly inhibitors; actives 2.8% (n = 360,000); AID 720504; note: potency is the fitted concentration of half-maximal effect; series mostly up to about 57 µM; nearly all actives have a fitted effect of over 65% in size
VDR inh: vitamin D3 receptor (human) inhibition. P11473. VDR-SRC2-3 peptide fluorescence polarization, 2 h. Potency, µM, for the others: max response, negative = inhibition, hits mostly inhibitors. actives 0.93% (n = 400,000). AID 504847; note: potency is the fitted concentration of half-maximal effect
Target sequence (P11473 whole entry, looked up): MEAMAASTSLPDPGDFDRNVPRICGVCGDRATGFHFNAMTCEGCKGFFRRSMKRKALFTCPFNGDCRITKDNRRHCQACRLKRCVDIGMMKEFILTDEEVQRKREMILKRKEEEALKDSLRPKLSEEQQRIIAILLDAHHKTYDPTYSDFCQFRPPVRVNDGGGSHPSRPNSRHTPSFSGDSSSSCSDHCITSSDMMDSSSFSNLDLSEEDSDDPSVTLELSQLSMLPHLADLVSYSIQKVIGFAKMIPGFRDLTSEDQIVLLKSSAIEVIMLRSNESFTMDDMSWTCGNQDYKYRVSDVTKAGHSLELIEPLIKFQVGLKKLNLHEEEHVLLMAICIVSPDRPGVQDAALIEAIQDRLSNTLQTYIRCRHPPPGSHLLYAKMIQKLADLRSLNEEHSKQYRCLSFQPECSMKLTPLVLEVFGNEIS
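After 23 nl compound addition and a short centrifugation, plates sat for 2 hours at ambient temperature; polarization of fluorescence then indicated loss of VDR binding to peptide SRC2-3.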
CCT chaperon mod: changes cytosolic chaperonin activity; AID 651819; activity change, % (concentration not given with the values), hits read low; actives 0.3% (n = 360,000); purified chaperonin ATPase assay, HTRF ADP detection, 30 min; in the data active = activity change below about -30%
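TRiC (40 or 20 nM final, by batch activity) in 30 mM Tris pH 7.4, 100 mM KCl, 5 mM MgCl2, 1 mM DTT was treated with compound at 76 uM single dose, then 10 uM ATP, 30 min at 37 °C. ADP was read by HTRF Transcreener.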
Mm-Cpn inhibitor: inhibitors of Methanococcus maripaludis chaperonin TRiC (MmCpn); purified Mm-Cpn ATPase, ADP Transcreener TR-FRET; Potency, µM (titrated, usually from 76.9 µM), inactives show at the highest dose activity, negative = inhibition, usual class: inhibitors; actives 0.031% (n = 330,000); note: potency is the fitted concentration of half-maximal effect; nearly all actives have a fitted effect of over 80% in size
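ATPase read-out: TR-FRET ADP immunoassay (anti-ADP Eu cryptate vs ADP-d2), ex 320 nm, em 590/665 nm; signal drops as ADP forms. Enzyme 25 nM, ATP 10 uM, 30 min at 37°C after 10 min compound preincubation.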
Sfp PPTase inh: Sfp phosphopantetheinyl transferase inhibition. actives 3.5% (n = 310,000). Biochemical Sfp PPTase activity, qHTS. Potency, µM, without a hit: largest response in the series, negative = inhibition, actives largely listed as inhibitors;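 note: the enzyme is Sfp with the accession as filed and its product quenches rhodamine fluorescence; potency is the fitted concentration of half-maximal effect; 0% = enzyme reaction without inhibitor and -100% = no enzyme wells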
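Compounds were incubated with enzyme (final 15 nM) for 15 min at room temperature before substrate addition started the reaction. Fluorescence at 525 nm excitation, 598 nm emission was recorded immediately and after 30 minutes.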
G9a inh: inhibitors of human histone lysine methyltransferase G9a; actives 8.8% (n = 350,000); G9a H3K9 monomethylation, AlphaScreen, 2 h; Potency, µM (titrated, usually from 102 µM), without a hit: at the highest dose activity, negative = inhibition, actives largely listed as inhibitors; note: potency is the fitted concentration of half-maximal effect; nearly all actives have a fitted effect of over 75% in size
Target sequence (Q96KQ7 913-1193 limits assumed): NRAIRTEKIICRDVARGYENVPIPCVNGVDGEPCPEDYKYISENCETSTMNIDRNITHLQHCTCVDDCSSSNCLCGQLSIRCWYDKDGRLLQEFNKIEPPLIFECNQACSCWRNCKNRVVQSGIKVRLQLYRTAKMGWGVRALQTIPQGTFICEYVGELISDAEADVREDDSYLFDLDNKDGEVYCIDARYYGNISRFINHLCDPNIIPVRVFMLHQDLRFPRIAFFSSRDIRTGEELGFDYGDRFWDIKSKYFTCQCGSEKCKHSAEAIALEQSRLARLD
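G9a (20 nM) was preincubated 15 min with compound, then reacted 2 h at room temperature with 500 nM biotin-H3K9 peptide and 20 µM SAM. Monomethyl-H3K9 detected by AlphaScreen using anti-H3K9me1 antibody.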
* = called active by the depositor; ? = inconclusive; nt = no result given; ! = a repeat was not active; [ ] = dose if it differs, or a comment. Shown are actives, neighbours in structure and some others; about 10% of the full set was active somewhere. Unless noted, calls come from the whole dose curve; as a rule, active = well fitted curve in the direction sought with a large enough effect; inconclusive = small, poorly fitted or top-dose-only effect, or another doubt; inactive = no such curve, though single readings can be large; an effect the other way counts as inactive or inconclusive. Unless noted, % is set by controls: 0 for no effect and ±100 for the full control effect.

SMILES | PLK1 PBD block | VDR inh | CCT chaperon mod | Mm-Cpn inhibitor | Sfp PPTase inh | G9a inh
CC1(C)[C@@H](OC(=O)CCC(=O)O)CC[C@@]2(C)[C@H]1CC[C@@]1(C)[C@H]2C(=O)C=C2[C@H]3C[C@](C)(C(=O)O)CC[C@]3(C)CC[C@@]21C | nt | ? | nt | nt | 12% | 26%[21.5 µM]
CC(C)(C)OC(=O)N1CCC[C@H]1C(=O)N1CCC[C@H]1C(=O)NCc1ccc(F)cc1F | 4% | nt | -1 | nt | nt | nt
CCc1nnc(NS(=O)(=O)c2ccc(N=Cc3c(C)[nH]n(-c4ccc(Cl)cc4)c3=O)cc2)s1 | ? | -9% | 0 | -1% | 11% | -8%[59 µM]
COc1cc(C=NNc2ccc(S(=O)(=O)Nc3ccccc3C(=O)O)cc2[N+](=O)[O-])ccc1O | ? | ? | 1 | 1% | nt | nt
N[C@H](C(=O)O)c1ccc(O)c(C(=O)O)c1 | nt | 11% | nt | nt | 20µM* | 34%[59 µM]
CCc1nc2ccccc2c(=O)n1/N=C/c1ccc(Cl)cc1 | 2% | 0% | -33* | nt | nt | nt
COc1ccc(-c2nc3c(C#N)c[nH]n3c2NC2CCCC2)cc1 | nt | 11% | nt | nt | nt | ?
CCC(=O)NC(=S)Nc1ccccc1OC | 24µM* | -16% | -2 | 1% | 10% | 8%[12.7 µM]
Oc1ccc2ccccc2c1C=Nc1ccc(Cl)cn1 | 17µM* | -6% | 0 | 0% | -12% | 1.8µM*
Cc1c(C(=O)O)cccc1-n1c(C)cc(/C=C(/C#N)C(=O)NCc2ccccc2)c1C | -21% | 14% | -20 | -1% | 8% | 50µM*
COc1ccc(OCC(=O)N/N=C2\CCCCc3ccccc32)cc1 | 11µM* | -26% | 0 | -1% | 4% | -7%
COc1ccc(Br)c(C(=O)Nc2cc3c(cc2N2CCCCC2)n(C)c(=O)c(=O)n3C)c1 | nt | 8% | nt | nt | nt | -33%[59 µM]
C[C@](Cc1ccc(O)c(O)c1)(NN)C(=O)O | nt | 3% | nt | nt | nt | 2.2µM*
COc1ccc2ncc3c(-c4ccc(C)c(C)c4)nn(CC(=O)NC4CCCCC4)c3c2c1 | nt | 6% | nt | nt | nt | 3%[59 µM]
COc1ccccc1N/N=C/c1c(CO)cnc(C)c1O | -1% | -10% | 0 | -8% | -18% | 14µM*
Cc1ccc(-c2cc(-c3ccc(F)cc3)nc(N)c2C#N)o1 | -10% | 1% | -3 | -3% | 8.9µM* | 2.5µM*
O=C(CCCSc1ccccc1)Nc1nc(-c2ccco2)c(-c2ccco2)s1 | -17% | -19% | -2 | ? | 16µM* | ?
CCOc1ccc(CC(=O)NCCS(=O)(=O)N2CCN(c3ccccc3OC)CC2)cc1 | nt | 6% | nt | nt | nt | 6%[59 µM]
O=C(Cn1cccc1C(=O)c1ccccc1)NCCc1ccc(Cl)cc1 | 24µM* | -17% | 0 | -1% | 8% | -5%
CCSc1nnc(NC(=O)C(C)C)s1 | -1% | -2% | -2 | 3% | 0% | 15%
O=C(CNc1ccc(Cl)cc1)c1ccc(Br)cc1 | -5% | -6% | -6 | 1% | 7% | -45%
CCn1c(=O)n(-c2ccc(F)c(Cl)c2)c(=O)c2sc3ccccc3c21 | nt | -2% | nt | nt | nt | 6%[59 µM]
Cc1nc(C2CCC3C4CCC5=CC(=O)CC[C@]5(C)C4CC[C@]23C)cs1 (stereo partly specified) | nt | nt | nt | 0% | 79µM* | -2%[12.7 µM]
Cc1ccc(N2C(=O)[C@@H]3[C@H](C2=O)[C@H]2C=CC=NN2[C@@H]3C(=O)Nc2ccccc2)cc1 | -28% | -14% | -3 | -3% | -14% | 7.1µM*
COc1ccc(Cl)cc1N(CC(=O)Nc1ccc2c(c1)OCO2)S(C)(=O)=O | -3% | -4% | -3 | 0% | 5% | 50µM*
SMILES | PLK1 PBD block | VDR inh | CCT chaperon mod | Mm-Cpn inhibitor | Sfp PPTase inh | G9a inh
CCCC(=O)n1nc(-c2ccccc2)nc1SC | -15% | 2% | 2 | 2% | 8% | 1.1µM*
COc1ccc(CNC(=O)CCCc2nnc3n(C(C)C)c(=O)c4sccc4n23)cc1 | nt | 6% | nt | nt | nt | -9%[59 µM]
CN1c2ccccc2C(=O)N2CCc3c([nH]c4ccccc34)C21 (stereo unspecified) | nt | -1% | nt | nt | 4% | nt
Cc1cccc(C(=O)n2nc(-c3ccco3)nc2NCc2ccccc2)c1 | nt | 14% | nt | nt | nt | -30%[59 µM]
COc1cccc(CNC(=O)Cn2c(=O)cc(C(F)(F)F)c3c(C)nn(C)c32)c1OC | nt | 3% | nt | nt | nt | 3%[59 µM]
CC(=O)n1cc(CO)c2ccccc21 | -6% | -2% | 0 | -3% | 23% | 7%[12.7 µM]
CN(C(=O)c1cccc(C#N)c1)c1nnc(-c2ccncc2)s1 | -7% | -2% | -4 | -9% | 8% | ?
COc1cc(/C=C2\SC(=S)N(NC(=O)c3ccc(O)c(OC)c3)C2=O)ccc1O | 30% | 5% | 0 | -7% | 2% | 35µM*
Cc1ccc(N=C2NC(=O)/C(=C/c3cccn3C)S2)cc1C | -7% | -1% | -1 | -12% | 14% | -4%
Cc1ccn(-c2ccc(NC(=O)c3cccs3)cc2)n1 | -2% | -26% | 1 | 2% | 24% | 71µM*
Cc1c2cnn(-c3ccccc3)c(=O)c2c(C)n1CC(=O)Nc1ccccc1Br | nt | 12% | nt | nt | nt | -2%[59 µM]
OCCN(Cc1ccccc1)CC1CCCCC1 | 1% | -4% | 3 | nt | -20% | 11µM*
Cc1ccc(NC(=O)CSc2nc(C3CCCC3)nc3c2c(=O)n(C)c(=O)n3C)c(C)c1 | nt | -10% | nt | nt | nt | 31%[59 µM]
CC(=O)Cc1nsc(NC(=O)C2Cc3ccccc3C(=O)O2)n1 (stereo unspecified) | -9% | 6% | -1 | 2% | 12% | 56µM*
CN(C)c1ccc(C(=C2C=CC(=[N+](C)C)C=C2)c2ccc(N(C)C)cc2)cc1 | nt | 40µM* | nt | nt | 45µM*! | ?
N[C@H](C(=O)O)c1cccc(O)c1 | nt | 7% | nt | nt | 45µM*! | 39%[59 µM]
Oc1cccc(Nc2c3ccccc3nc3ccccc23)c1 | -5% | -9% | 1 | -4% | -16% | 40µM*
NS(=O)(=O)c1ccc(N/N=C/c2ccc(C(=O)O)cc2)c([N+](=O)[O-])c1 | 5% | 7% | 0 | 5% | ? | nt
CC1(C)CC(c2nc(-c3ccc(Cl)cc3)cs2)CCS1 (stereo unspecified) | -1% | 8% | -2 | 1% | 8% | 50%[59 µM]
CCSc1nnc(NC(=O)c2ccc(Br)s2)s1 | -11% | 6% | -4 | -3% | 4% | -25%[12.7 µM]
c1ccc(Nc2nc(-c3ccoc3)nc3ccccc23)cc1 | nt | 28µM* | nt | nt | -18% | 8%[0.501 µM]
